Shown are actives, neighbours in structure and some others; about 8.8% of the full set was active somewhere.
ALDH1A1 inh: inhibitors of human aldehyde dehydrogenase 1A1; actives 7.3% (n = 220,000); Potency, µM (doses to about 75.3 µM), for inactives: top-dose activity, negative = inhibition, hits mostly inhibitors; Purified ALDH1A1, NADH fluorescence, propionaldehyde substrate;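 note: plate controls were no enzyme wells and a reference inhibitor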
Lamin A splicing: changes lamin A minigene splicing in HeLa cells | HeLa LMNA splicing GFP/RFP minigene ratio, 48 h | AID 1487 | Potency, µM (doses to about 46.1 µM), inactives show at the top dose ratio change, negative = inhibition, most hits filed as inhibitors | actives 0.01% (n = 200,000); active = well fitted inhibition curve with a large enough effect in the signal ratio, with a control signal flat, not every such curve was filed as active; inconclusive = small, poorly fitted or top-dose-only effect, or effect the other way, or a change in a side signal; the % refers to the signal ratio; note: % is set by controls: 0 for no effect and ±100 for the full control effect
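S3 HeLa stable clones carrying a lamin A-EGFP splicing minigene plus DsRed2 were seeded at 600 cells/well in Opti-MEM with 2% FBS, pin-dosed and incubated 48 h at 37°C. Acumen cytometry (488 nm) gave the GFP/RFP total-intensity ratio.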
HttQ103 aggreg: reduces HttQ103-GFP aggregates in PC12 cells | PC12 HttQ103-GFP aggregates, Acumen cytometry, 40 h | Potency, µM (top dose mostly 46.1 µM), without a hit: at the top dose activity change, negative = inhibition, actives largely listed as inhibitors | actives 1.1% (n = 220,000) | AID 1688; active = well fitted curve in the direction sought with a large enough effect; inconclusive = small, poorly fitted or top-dose-only effect, or another doubt; inactive = no such curve, though single readings can be large; an effect the other way counts as inactive or inconclusive; note: % is set by controls: 0 for no effect and ±100 for the full control effect; nearly all actives have a fitted effect of over 60% in size
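PC12/HTTQ103-GFP, ecdysone-inducible; teb 100 nM; cpd qHTS titration; GFP aggregates read on laser cytometer, Ex 488/Em 500-530 nm.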
HTT cytoprotect: cytoprotection in Huntington HTT-Q103 PC12 cell model; Potency, µM (series often up to 56.4 µM), for inactives: cytoprotection (ATP increase), usual class: activators; actives 0.14% (n = 230,000); PC12 HTT-Q103 induced, cytoprotection, ATP luminescence, 40 h; AID 1471; active = well fitted curve in the direction sought with a large enough effect; inconclusive = small, poorly fitted or top-dose-only effect, or another doubt; inactive = no such curve, though single readings can be large; an effect the other way counts as inactive or inconclusive; note: % of control where 0% means no effect; nearly all actives have a fitted effect of over 45% in size
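Quantitative HTS on tebufenozide-induced (100 nM) PC12 cells expressing HTTQ103 exon 1–GFP; compounds tested as a concentration series; survival measured via cellular ATP.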
HPGD inh: blocks human HPGD enzyme activity; P15428; actives 4.3% (n = 150,000); purified HPGD, NADH fluorescence kinetic, PGE2 substrate; Potency, µM, inactives show at the highest dose activity change, negative = inhibition, actives largely listed as inhibitors; AID 894; note: % is set by controls: 0 for no effect and ±100 for the full control effect
Target sequence (P15428 whole entry, looked up): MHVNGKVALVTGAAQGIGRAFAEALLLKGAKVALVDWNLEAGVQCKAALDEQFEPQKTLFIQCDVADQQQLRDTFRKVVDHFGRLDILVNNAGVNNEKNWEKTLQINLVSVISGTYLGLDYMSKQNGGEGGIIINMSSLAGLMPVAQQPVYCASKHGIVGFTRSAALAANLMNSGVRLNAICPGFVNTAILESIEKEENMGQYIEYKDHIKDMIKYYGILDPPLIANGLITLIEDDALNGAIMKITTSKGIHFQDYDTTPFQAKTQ
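NADH formation kinetics: reaction with 30 uM PGE2 and 1 mM NAD+ (final), 20 nM enzyme, Tris-HCl pH 8 with Tween 20, after 15 min compound preincubation at room temperature. Fluorescence change, last versus first of five reads.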
* marks the source's active call; other numbers are inactive results; u = inconclusive; x = no result shown; [ ] = dose if it differs, or a comment. Unless noted, calls come from the whole dose curve; as a rule, active = well fitted inhibition curve with a large enough effect (not every such curve was filed as active); inconclusive = small, poorly fitted or top-dose-only effect, or another doubt; inactive = no such curve, though single readings can be large or run the other way. Potency is the fitted concentration of half-maximal effect.

SMILES	ALDH1A1 inh	Lamin A splicing	HttQ103 aggreg	HTT cytoprotect	HPGD inh
O=C(CCC(=O)Nc1ccc(F)cc1)N/N=C/c1ccccc1O	1%	u	u	-41%	x
CC(=O)OCCC(C)CCC=C(C)C (stereo not given)	-8%	5%	x	x	-10%
CN(Cc1ccco1)C(=O)c1c[nH]c2ccc(S(=O)(=O)Nc3ccc4c(c3)OCCO4)cc2c1=O	22µM*	-7%	-7%	x	18µM*
O=C(c1ccc(Br)s1)N1CCN(c2ncccn2)CC1	0%	18%	-2%	-2%[1.9 µM]	-7%
Cc1c(-c2ccc(Cl)cc2)c(=O)oc2ccc(OC(=O)N3CCOCC3)cc12	x	-9%[46 µM]	x	x	x
CC(C)C[C@H](N)c1cn([C@@H](Cc2ccc(O)cc2)C(=O)N2CCNCC2)nn1	-6%	x	-3%[9.22 µM]	19%[10 µM]	x
COc1ccc(-c2cc(=O)c3c(O)cc(O[C@H]4OC(COC5OC(C)C(O)C(O)[C@H]5O)C(O)C(O)C4O)cc3o2)cc1O (stereo not given in full)	u	x	18%	u	-19%
CC(C)Cc1nc2oc3c(N4CCN(CCO)CC4)ncnc3c2c2c1CCCC2	7.9µM*	-17%	1%	-7%[10 µM]	-11%
CCN(CC)S(=O)(=O)c1ccc(N=NC2=C(O)CC(C)(C)CC2=O)cc1	2.5µM*	u	26%	14%[10 µM]	-13%
Oc1ccc([C@@H]2CNCCc3c2cc(O)c(O)c3Cl)cc1	-12%	x	x	-5%	-1%
CC1=c2c(oc3cc(O)c(Nc4c(C)cc(O)cc4O)c(C)c23)=CC(=O)C1=Nc1c(C)cc(O)cc1O	22%[13.5 µM]	x	x	-3%[10 µM]	-11%
Cc1cc(SCC(=O)NC(=O)NCc2ccco2)nc2c(C)cccc12	22µM*	-8%	-6%	-18%	-21%
Cc1ccc(N(C)C(=O)N2CCN(S(=O)(=O)c3ccc4ccccc4c3)CC2)cc1	u	7%	11µM*	11%[10 µM]	-4%
COc1cc(/C=N/O)cc(Br)c1OCC(=O)NCc1ccccc1	u	2%	4%	x	14µM*
O=C(CCl)N(c1ccccc1)C1CCS(=O)(=O)C1 (stereo not given)	0.063µM*	u	8.9µM*	13%[10 µM]	-1%
COc1cc(C(=S)N2CCCC2)ccc1O	14µM*	0%	-4%	-4%[0.074 µM]	28µM*
COc1ccc(C2=C(C)C(N3CCC(C(=O)Nc4ccc(F)cc4C)CC3)=NS2(=O)=O)cc1	x	-14%[46 µM]	x	x	x
Cc1noc(NS(=O)(=O)c2ccc(N/C=C\C(=O)c3cccc4ccccc34)cc2)c1C	4µM*	x	-7%	-27%	x
CC1=C(C(=O)Nc2ccccc2)C(c2ccncc2)n2nnnc2N1 (stereo not given)	u	0%	-32%	-34%	x
CCCCC(=O)NC(NC(=S)N1CCOCC1)C(Cl)(Cl)Cl (stereo not given)	11µM*	2%	19%	-6%	-14%
CC(=O)C1=C(C)NC(SCC(=O)c2ccc(C)cc2)=C(C#N)C1c1ccco1 (stereo not given)	10µM*	-5%	-4%	-10%	28µM*
CC(C)Cn1c(=O)c(C(=O)NCc2ccccn2)c(O)c2ccccc21	u	u	7.9µM*	-23%[10 µM]	-25%
CSc1ccc(/C=C(\C(=O)O)c2ccc(S(=O)(=O)N3CCCCC3)s2)cc1	-14%	-22%	19%	15%[1.9 µM]	16%
Cc1cc(/C=C2\Sc3ccccc3N2C)cc(C)[n+]1CC1CCCO1 (stereo not given)	u	10%[46 µM]	2.8µM*	-62%[10 µM]	x
COc1ccc(OC)c(NC(=O)CSC2=C(C#N)C(c3ccco3)C3=C(CCCC3=O)N2)c1 (stereo not given)	u	u	17%	-9%	-20%
Cc1ccc2[nH]c3c(=O)n(CC(=O)N(CCN(C)C)Cc4ccccc4)ncc3c2c1	x	-13%[46 µM]	x	x	x
C[N+]1([C@H](CO)Cc2c[nH]c3ccccc23)Cc2ccccc2C1	1%[13.5 µM]	x	x	-10%[10 µM]	-9%
COc1ccccc1Cn1nnc2c(=O)[nH]c(C3CCN(C(=O)c4ccccc4Cl)CC3)nc21	u	19%	-16%	-17%	14µM*
COc1cc(/C=C2\SC(=O)N(c3ccccc3Cl)C2=O)cc([N+](=O)[O-])c1O	0.16µM*	x	-9%[9.22 µM]	4%[10 µM]	x
CCOC(=O)/C(C#N)=C/c1ccc(OC(=O)c2ccco2)c(OCC)c1	u	-16%	8.9µM*	18%[10 µM]	x

Screening data as filed in PubChem.
